test system: RXRa DBDmut IVT, anti-RXR (DBD mutation: RXRa K156A/R161A, NR concentration 90 nM); experiment: PBM binding z-score (relative to random genomic background probes); higher = stronger binding; sequences stand for … in GC…GCGATTGACAGCGTAGAATGAAGG
Procedure, shortened: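 Antibodies against each partner of ligand-free nuclear receptor dimers (one per run) detected binding on custom Agilent 4×180K protein-binding microarrays after 1 h incubation. The double-stranded probes had 34-nt variable regions carrying direct-repeat seeds, single-nucleotide variants, half-site ablations and random human genomic background sequences. Binding z-scores, from regression-normalized fluorescence, use the random background probes as reference.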

Sequence	PBM binding z-score
CCTCGGAGGACAGAACGTCAGAGCTGTCCGCTTT	-0.411
AGAACGAGGGCACGCTGAGTTGATAGCAGAGTAG	1.95
TCATATAGGTAAACAGGGGAAAGTCCGTAAGTTA	1.97
GGAACGAGGGCAAGTTGTTAGCAGAGTTTGATGG	2.39
ATATGTAGGTTAGCTGGGGTCATTCAGACTAGGC	2.27
ACTCGGAGGAGAAAGGTCAGAGCTACGCCAGTGA	0.158
TGATTGAGGTTATAAGATCAGGGAACGTTGCAAA	0.404
CGAACCAGGTCATCCAGGACAGTGAATACATTGA	2.81
CGAACTAGGTCAGAACAGGAGAGTGAAGGATGAT	0.692
CCTCGGATGACAACAGGAGGTCAGAGCTGCCAGA	-0.48
CCGACTGGGGCAAGGTTAACATAACGCACAGCCA	-0.45
CTCGAAAGGTCTGTTGAGGTGAGTATACGGATAA	-0.237
TAGCGTAGGTCAGATCGGGCCAGTATACGCTATA	-0.899
CCTAGTTGGTCAGGGTCACACACGCTATAGGTAC	1.6
ACTAGTTGGTCATCTGAGGTCACACACAATTCGG	1.93
TCTTGTAGATCAAAGGGTAAGAAAGCCGAAGCCT	0.629
ATCGAAAGTTCGAAGGTGAGTATACCCACCCGAA	1.94
GCTATTAGTTGAAAGGGCAAGCGAATGATTCTCG	0.747
TAGACTAGGTCATTGGGCCAGTATAGTACGCATC	0.824
ATCGAAAGGTCGAGCTGAGTATAGAGAAAGGGAA	0.849
CCTACTGGGCCAAAGGTCATGGATTCCAATGCTC	0.383
CAAACTAGGTCAAGGTCAAACTCGGTTTGTGCCA	3.28

— the supplement of paper PMC6555819
